TDP1 cell CPT – DT40-hTDP1 cell growth loss with CPT; chicken DT40 Tdp1-/-;hTDP1 cells + 20 nM CPT, ATP luminescence, 48 h; Potency, µM (top dose mostly 46.2 µM), hits mostly inhibitors; actives 12% (n = 420,000); AID 686979; further: nearly all actives have a fitted effect of over 55% in size
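Cell growth measured by CellTiter-Glo luminescence after a minimum 48 h, 37 C compound exposure with 20 nM CPT in Tdp1-knockout DT40 cells stably expressing hTDP1, seeded 400/well; qHTS titration format.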
IL1B secr inh – inflammasome signaling inhibition, IL-1 beta readout; THP-1 LPS/ATP IL-1B secretion, AlphaLISA, 16 h; active compounds read low; activity change, % at 57.5 µM; actives 4.7% (n = 360,000); AID 743279; in the data active means activity change below about -50%; inconclusive means mostly about -30% to -49%
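THP-1 cells pretreated 1 hr with compounds (up to 57.5 uM final), then stimulated with LPS (250 ng/mL final) plus ATP (1.25 mM final); secreted IL-1B measured by AlphaLISA after 16 hr, decreased signal indicating inhibition.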
TDP1 cell noCPT – qHTS for Inhibitors of human tyrosyl-DNA phosphodiesterase 1 (TDP1): qHTS in cells in absence of CPT. Potency, µM (doses to about 46.2 µM), hits mostly inhibitors. AID 686978, 2013. actives 15% (n = 420,000). DT40 Tdp1-/- hTDP1 cells, no CPT, ATP luminescence, 48 h; further: nearly all actives have a fitted effect of over 55% in size
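Growth kinetics read by CellTiter-Glo luminescence after ≥48 hr at 37 °C. Cells: DT40 Tdp1-/- stably carrying human TDP1, 400 per well, compound exposure in the absence of CPT (DMSO vehicle).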
TGFb SMAD3 inh – TGF-b pathway inhibition; HepG2 CAGA-GFP TGF-b/SMAD3 reporter, GFP fluorescence, 18 h; TGF-beta stimulated, 500 pg/mL final; Potency, µM (titrated, usually from 46.1 µM), most hits filed as inhibitors; actives 1.2% (n = 410,000); further: nearly all actives have a fitted effect of over 65% in size
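GFP signal (ex488/em500-530) from TGF-beta-stimulated HEPG2 CAGA-GFP cells, 500 pg/mL final, 18 h at 37 degrees C in DMEM plus 1% FBS, normalized to unstimulated and DMSO-stimulated controls.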
HepG2 viability – counter-screen for TGF-b inhibitors: cytotoxicity in HepG2 cells; HepG2 CAGA-GFP viability, ATP luminescence, 18 h; actives 0.76% (n = 410,000); Potency, µM (top dose mostly 46.1 µM), most hits filed as cytotoxic
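CellTiter-Glo luminescence gave cytotoxicity after 18 hours at 37 degrees C. The cells were HepG2 CAGA-GFP in 1% FBS DMEM, stimulated with 500 pg/mL TGF-beta after compound addition. %Activity was normalised to no-cell wells (complete cell-killing) and DMSO (no toxicity), and curves were fitted and classified.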
TDP1 block – blocks human tyrosyl-DNA phosphodiesterase 1. Q9NUW8. recombinant TDP1, AlphaScreen DNA substrate cleavage. Potency, µM (highest dose often 130 µM), hits mostly inhibitors. actives 0.28% (n = 350,000). AID 485290; further: nearly all actives have a fitted effect of over 40% in size
Target sequence (Q9NUW8 whole entry, looked up): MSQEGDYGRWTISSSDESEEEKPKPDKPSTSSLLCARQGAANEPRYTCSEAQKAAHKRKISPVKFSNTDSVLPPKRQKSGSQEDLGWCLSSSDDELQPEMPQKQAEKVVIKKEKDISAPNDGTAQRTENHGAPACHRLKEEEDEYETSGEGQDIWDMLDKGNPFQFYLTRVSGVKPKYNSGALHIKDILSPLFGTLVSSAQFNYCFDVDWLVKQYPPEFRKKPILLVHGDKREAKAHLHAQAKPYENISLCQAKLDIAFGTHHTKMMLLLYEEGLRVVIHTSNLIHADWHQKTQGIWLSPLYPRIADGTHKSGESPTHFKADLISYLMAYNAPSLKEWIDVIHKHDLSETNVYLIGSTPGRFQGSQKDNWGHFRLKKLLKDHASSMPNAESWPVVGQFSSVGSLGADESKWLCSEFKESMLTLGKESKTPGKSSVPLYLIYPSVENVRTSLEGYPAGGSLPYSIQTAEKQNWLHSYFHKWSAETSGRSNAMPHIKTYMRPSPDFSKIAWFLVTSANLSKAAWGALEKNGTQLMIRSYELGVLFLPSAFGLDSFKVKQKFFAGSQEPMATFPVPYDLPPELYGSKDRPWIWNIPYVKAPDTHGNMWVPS
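Enzyme-compound mixtures sat 15 min at room temperature, followed by a 5 min reaction with 15 nM final substrate and 10 min with AlphaScreen beads. Recombinant human Tdp1 was used at 1 nM final.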
Large screens that a line does not name were inactive. A selection: hits, their analogues and other compounds. The true share with any hit is near 18%. Unless noted, the call rests on the fitted dose curve; in most records, active means well fitted curve in the direction sought with a large enough effect; inconclusive means small, poorly fitted or top-dose-only effect, or another doubt; inactive means no such curve, though single readings can be large; an effect the other way counts as inactive or inconclusive.

O=C(CN1CCC(C(=O)c2ccc(F)cc2)CC1)Nc1ccccc1	TDP1 cell CPT inconclusive, TGFb SMAD3 inh inconclusive
COc1ccccc1N1CCCSC1=Nc1ccccc1	TDP1 cell noCPT inconclusive (no result: TDP1 block)
Cc1ccc(CNC(=O)c2cc(-c3ccccc3C)nn2CC2CC(c3cccnc3)=NO2)cc1 (stereo unspecified)	TDP1 cell CPT inconclusive, TDP1 cell noCPT 21µM, TGFb SMAD3 inh inconclusive
CC(=O)N1CCC2(CC1)CN(C(c1ccccc1)c1ccccc1)C2	TDP1 cell noCPT inconclusive (no result: IL1B secr inh, TGFb SMAD3 inh, HepG2 viability, TDP1 block)
O=C(N/N=C/c1ccc(O)cc1)c1csc2c1CCCC2	IL1B secr inh -62, TDP1 cell noCPT inconclusive
COC1C=CO[C@@]2(C)Oc3c(C)c(O)c4c(O)c(c5c(nc6cc(C)ccn65)c4c3C2=O)NC(=O)/C(C)=C\C=CC(C)C(O)[C@@H](C)C(O)C(C)[C@@H](OC(C)=O)C1C (stereo partly specified)	none (no result: TDP1 cell CPT, IL1B secr inh, TDP1 cell noCPT, TGFb SMAD3 inh, HepG2 viability)
CC[N+]1(C)CCC(O)(/C=C/c2ccccc2)C(C(=O)/C=C/c2ccccc2)C1 (stereo unspecified)	TDP1 cell CPT 0.033µM, IL1B secr inh -102, TDP1 cell noCPT 0.13µM, TGFb SMAD3 inh 4µM, HepG2 viability 11µM (no result: TDP1 block)
CCOC(=O)c1[nH]cc(-c2ccccc2)c1N1CCOCC1	TDP1 cell CPT 16µM, TDP1 cell noCPT 29µM
Cc1ccc(CN2C(=O)C(O)(c3c[nH]c4ccccc34)c3cc(Cl)ccc32)cc1 (stereo unspecified)	TDP1 cell CPT inconclusive, TDP1 cell noCPT 23.1µM, TGFb SMAD3 inh 2.82µM, HepG2 viability 12.6µM (no result: IL1B secr inh)
CCC(C)N1C(=O)S/C(=C/c2ccc3c(c2)n(C)c(=O)n3C)C1=O (stereo unspecified)	TDP1 cell CPT 23µM, TDP1 cell noCPT 23µM
Cc1ccc(S(=O)(=O)N2CCN(C(=O)c3ccccc3OCc3c(C)noc3C)CC2)cc1	TDP1 cell CPT 18µM, TDP1 cell noCPT inconclusive
O=C1N[C@@H](Cc2ccccc2)COC(=O)[C@H](Cc2ccc(F)cc2)CC/C=C/C[C@@H]1CC(=O)N(CCO)Cc1ccccc1	TDP1 cell CPT inconclusive, IL1B secr inh inconclusive, TDP1 cell noCPT inconclusive, TGFb SMAD3 inh inconclusive
COc1ccc(OC)c(C2=Nn3c(nnc3-c3ccccc3O)SC2)c1	none (no result: TDP1 cell CPT, IL1B secr inh, TDP1 cell noCPT, TGFb SMAD3 inh, HepG2 viability)
CC(=O)c1[nH]c(C)c(C(=O)N2CCCC(Nc3cccc(F)c3)C2)c1C (stereo unspecified)	none
Cc1cc(C)nc(NCCCc2ccccc2)n1	none
CCOc1ccccc1NC(=O)c1oc2ccccc2c1NC(=O)C1CCCO1 (stereo unspecified)	TDP1 cell CPT 16µM, TDP1 cell noCPT 9.2µM, TGFb SMAD3 inh inconclusive
c1ccc(-c2nnsc2-c2nc3ccccc3[nH]2)cc1	TDP1 cell noCPT inconclusive
CCOC(=O)c1cc(-c2ccccc2)n(CC2CC(c3ccc(OC)cc3)=NO2)n1 (stereo unspecified)	TDP1 cell CPT 23µM, TDP1 cell noCPT 23µM (no result: TDP1 block)
O=C(Nc1ncccn1)C1c2ccccc2Oc2ccccc21	none
Cc1cc(=O)oc2c(C)c(OCC(=O)N3CCN(c4cccc(Cl)c4)CC3)ccc12	TDP1 cell CPT 21µM, TDP1 cell noCPT 23µM
CC(=O)c1ccc(S(=O)(=O)N2CCn3cccc3C2c2ccc(C)cc2)cc1 (stereo unspecified)	TDP1 cell CPT 21µM, TDP1 cell noCPT inconclusive (no result: IL1B secr inh)
c1coc(-c2ccnc(-c3ccncc3)n2)c1	none
Cc1cc(C)cc(NC(=S)N2CCN(c3ncc(C(F)(F)F)cc3Cl)CC2)c1	TDP1 cell CPT inconclusive, TDP1 cell noCPT inconclusive
Cn1c(=O)c2c(nc(NC3CCCCC3)n2CC(O)COc2ccccc2)n(C)c1=O (stereo unspecified)	TDP1 cell CPT inconclusive, TDP1 cell noCPT 23µM
COc1nc(-c2ccccc2)cc(-c2ccc(OC)c(OC)c2)n1	TDP1 cell CPT inconclusive, TDP1 cell noCPT 21µM
CCOC(=O)C1(CCOc2ccccc2)CCN(Cc2ccccc2O)CC1	TDP1 cell CPT inconclusive, TDP1 cell noCPT inconclusive (no result: TDP1 block)
Cc1cc(O)ccc1NC(=O)Cc1cccc2ccccc12	none (no result: TDP1 block)
CCOC(=O)C1(Cc2cccc(F)c2)CCN(Cc2nc(CC)[nH]c2C)CC1	TDP1 cell CPT inconclusive, IL1B secr inh -55, TDP1 cell noCPT 23µM
COc1ccc(OC)c(-c2cc(C(=O)Nc3cc(C)on3)no2)c1	none

Screening results as filed in PubChem.
